High-throughput results: PubChem BioAssay, several laboratories
Rows were chosen to be rich in hits. Some 1.6% of all compounds tested hit in one or more screens of this group.
eIF4H FP inh = inhibitors of RNA binding by human eIF4H | 290,000 compounds, 0.94% hits | Q15056 | inhibition, % at 35 µM | eIF4H fluorescence polarization binding assay | AID 2012;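 further: calls also rest on retests at 20 µM and on dose response follow-up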
eIF4E 4G PPI = eIF4E/eIF4G interaction inhibition in translation initiation; TR-FRET eIF4E-eIF4GI(517-606) binding, 2 h; P63073+Q04637; 220,000 compounds, 0.37% hits; inhibition, % at 21.7 µM; AID 782;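 active means inhibition above about 30%, limit read from the data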
PABP1 MLLE inh = inhibitors of microRNA-mediated deadenylation, human PABP1 MLLE binding | inhibition, % at 20 µM | GST-MLLE / FITC-PAM2 fluorescence polarization | 360,000 compounds, 0.36% hits; in the data active means inhibition above about 35%, passing the limit was not always enough
PABP FP inh = PABP-poly(A) binding inhibition; P11940; PABP-poly(A) RNA binding, fluorescence polarization; inhibition, % at 35 µM; 290,000 compounds, 1% hits;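 further: calls also rest on retests at 20 µM and on dose response follow-up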
PERK inh = human PERK inhibition, primary cell-based screen; Q9NZJ5; AID 1416; CHO PERK-DD fusion, SEAP luminescence translation reporter; 220,000 compounds, 0.17% hits; inhibition, % at 5.6 µM;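 active means inhibition above the mean inhibition of all tested compounds plus 3 SD, set separately per screening campaign, cut at about 2.9% in these data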;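 further: PERK kinase domain activated by AP20187 dimerizer at 100 nM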
A number is an active result; 0 = inactive; ? = inconclusive; - = not tested or not shown; + = active, no number. Unless noted, how the calls were made is not given here.

SMILES	eIF4H FP inh	eIF4E 4G PPI	PABP1 MLLE inh	PABP FP inh	PERK inh
CCCN(CCC)c1ccc(/C=C/c2ccc3cc(OCC)ccc3n2)cc1	?	0	0	41	0
Cc1cccc(NC(=O)c2cnc3ccccn3c2=O)c1	0	0	0	0	3.1
COc1ccc2c(c1)c1nc3ccccc3nc1n2CC(=O)OC(C)C	0	0	0	121	0
CSc1ccc(C(c2c(C(=O)O)[nH]c3ccccc23)c2c(C(=O)O)[nH]c3ccccc23)cc1	53.4	-	0	0	-
CC(=O)N1CCN(c2ccc(NC(=S)NC(=O)c3ccc(C)c([N+](=O)[O-])c3)cc2)CC1	0	0	0	0	0
CCCCC(=O)Nc1ccc2oc(-c3ccncc3)nc2c1	0	55	0	0	0
C[C@H](NS(=O)(=O)c1ccc2c(c1)OCCCO2)C(=O)N1CCN(c2ccc(F)cc2)CC1	-	-	40.8	-	-
COc1cccc(NC(=O)COc2ccccc2)c1	0	-	0	0	-
Cc1ccc2cc(CN(C(=O)c3cccnc3)C(C)C)c(=O)[nH]c2c1	0	0	0	0	0
C[C@@H]1CN([C@@H](C)CO)C(=O)c2cc(Br)cnc2O[C@@H]1CN(C)Cc1cncnc1	-	-	0	-	-
Cc1ccc(C2=NN(C(=O)CCl)C(c3ccco3)C2)o1 (stereo unspecified)	0	-	0	0	-
COc1ccc(S(=O)(=O)O)cc1P(=O)(c1ccccc1)c1ccccc1	0	-	0	0	-
CC1CCC(n2c(=S)[nH]c3ccccc3c2=O)CC1 (stereo unspecified)	0	0	0	0	0
Cc1cc(O)c(-c2cc(O)c(C)cc2O)cc1O	0	0	48	0	0
O=C(CNc1ccc2ccccc2c1)N/N=C/c1ccc([N+](=O)[O-])o1	0	0	0	0	0
Cc1c(Cl)c([N+](=O)[O-])nn1CCCC(=O)O	+	0	0	0	0
O=C(O)C(O)Cc1c[nH]c2ccccc12 (stereo unspecified)	0	0	0	0	0
C#Cc1ccc([C@H]2C=C(C(=O)OCC=C)O[C@@H](OCC)[C@@H]2CCCO)cc1	0	0	0	0	0
CC(=O)N1CCc2cc(N=NC3=C(O)CC(C)(C)CC3=O)ccc21	100.8	0	0	6.5	0
O=C(O)c1ccc(-n2cccc2/C=C2/SC(=O)N(CC(=O)N3CCCC3)C2=O)cc1	83.7	-	0	79.5	-
Cc1ccc(OCCC(=O)O)cc1	?	0	0	22.9	0
Cc1ccc2c(-c3ccc([N+](=O)[O-])cc3)cc(=O)[nH]c2c1	0	0	0	0	0
COc1cc2cc(/C=C/C(=O)c3ccco3)c(Cl)nc2cc1OC	77	0	0	90	0
O=C1CCNc2c(Cl)cccc21	0	0	0	0	0
CN(Cc1ccon1)C(=O)CC1C(=O)NCCN1Cc1ccc(Cl)c(F)c1 (stereo unspecified)	0	-	0	0	-
SMILES	eIF4H FP inh	eIF4E 4G PPI	PABP1 MLLE inh	PABP FP inh	PERK inh
O=c1c(-n2cncn2)c[nH]n1-c1cccc(Cl)n1	0	0	0	0	0
COc1cc(/C=N/NC(=O)C(=O)NCc2ccco2)cc(Cl)c1O	?	0	0	3.8	0
CCN(CCC#N)c1ccc(/C=N/Nc2nc(C)cc(=O)[nH]2)c(C)c1	2.2	0	0	63	0
CCNc1ccc(Br)cc(C(=O)/C=C/c2ccc(Cl)cc2Cl)c1=O	0	0	0	0	0
CC(=O)Nc1ccc2c(=O)n(-c3ccccc3)sc2c1	-	-	0	-	-
O=C(NCC(O)c1ccc([N+](=O)[O-])cc1)C1=COCCO1 (stereo unspecified)	-	-	0	-	-
O=C1NC(=O)[C@@H]2C3c4ccccc4C=CN3[C@H](C(=O)c3cccs3)[C@H]12 (stereo partly specified)	126	0	-	126	0
CCN(CC)c1ccc(C=N/C(C#N)=C(\N)C#N)cc1	?	0	0	68.9	0
Cc1oc2c(cc(NS(=O)(=O)c3ccc(F)cc3)c3ccccc32)c1C(=O)O	0	-	0	0	-
COc1ccc(NC(=O)Nc2cccs2)cn1	0	-	0	0	-
Cc1csc2c(SCC(=O)NNC(=O)C(Cl)Cl)ncnc12	0	0	0	0	3.1
Cc1ccc(-n2[nH]c(C)c(/C=N/n3c(C)nc4ccccc4c3=O)c2=O)cc1	0	0	0	0	0
CCOC(=O)C1CCCN(c2cc(=O)n(-c3ccccc3Cl)c(=O)[nH]2)C1 (stereo unspecified)	0	0	0	0	3.3
CCc1ccc(C(N)=S)cc1	0	0	41.4	?	0
S=C(Nc1ccc2nc(-c3ccccn3)c(-c3ccccn3)nc2c1)N1CCOCC1	0	0	46.0	0	0
CC1/C(=N/O)CC(c2ccccc2)NC1c1ccccc1 (stereo unspecified)	0	0	0	0	0
N#C/C(C(N)=O)=C1/CCCN1Cc1ccccc1	-	-	0	-	-
CCN(CC(=O)Nc1c(C(=O)OC)[nH]c2ccccc12)c1ccc2c(c1)OCO2	0	0	0	0	0
CCOc1ccc(C(=O)C(C)OC(=O)c2cnc(C)cn2)cc1 (stereo unspecified)	-	-	0	-	-
CC(C)c1ccc(/C=C/C(=O)Nc2nn[nH]n2)cc1	0	0	-	0	0
Clc1nssc1=Nc1ccc(Br)cc1	0	51.0	0	0	0
O=[N+]([O-])c1cccc(S(=O)(=O)Nc2nc3ccccc3nc2Nc2cccc(S(=O)(=O)N3CCCCC3)c2)c1	0	0	0	0	0
Cc1ccc(S(=O)(=O)Nc2ccc(NC(=O)CN3CCCCC3)cc2)cc1	0	0	0	0	0
CC(C(=O)OCc1nnc(-c2ccccc2)o1)N1C(=O)c2ccccc2C1=O (stereo unspecified)	0	0	0	0	0
COc1ccc(NC(=O)c2cc3ccccc3cc2OC)cc1OC	0	-	0	0	-
SMILES	eIF4H FP inh	eIF4E 4G PPI	PABP1 MLLE inh	PABP FP inh	PERK inh
CCOc1ccccc1NC(=O)CSc1nnc(-c2cccnc2)o1	-	-	50.4	-	-
CCN1C(=O)C(C(=O)c2ccccc2)SC1=S (stereo unspecified)	0	0	38.1	0	0
COc1cccc(CNCCSc2nnnn2C)c1	0	0	0	0	0
O=C(CSc1ccc(-c2ccco2)nn1)c1ccc(F)cc1	0	0	0	+	0
COc1cc(N=c2ssnc2Cl)cc(OC)c1	0	63.1	0	0	0
CCc1nnc(NC(=O)Cn2nc(-c3ccccc3OC)ccc2=O)s1	0	35.8	0	0	0
CCOc1cc(C(=S)N2CCCC2)ccc1O	0	-	0	0	-
CCOC(=O)C1=C(c2ccccc2)NC(N)=NC1c1ccc(OCc2ccc(Cl)cc2)c(OC)c1 (stereo unspecified)	0	37.1	0	0	0
Cc1nc([N+](=O)[O-])cn1CCC#N	0	0	0	0	3.6
COC(=O)c1c(C)oc(C)c1S(=O)(=O)NCc1ccc(Cl)cc1Cl	0	0	0	0	0
NC(=O)CC(c1ccccc1)c1ccco1 (stereo unspecified)	0	0	0	0	0
COc1ccc(C(=O)N/C(=C\c2ccco2)C(=O)NCc2cccnc2)cc1	61	0	0	0	0
CCn1c(CCn2c3ccccc3c3ccccc32)n[nH]c1=S	0	0	0	0	0
